The record followed here is PubChem BioAssay (NCATS).

Assay [1] in a line: qHTS for Inhibitors of Plasmodium falciparum (DD2) proliferation (AID 504314).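 Also: parasite DNA measured by SYBR Green fluorescence after red cell lysis.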 A digest of the protocol: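 Parasite proliferation measured as SYBR Green signal from Plasmodium DNA, mature erythrocytes lacking DNA. 72 h incubation, 37C; activity scaled between vehicle and 0.29 uM artemisinin, with correction from vehicle-only plates.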
Assay [2] can be described thus: UWB1.289 Cancer Cell Toxicity qHTS against the NCATS CANVASS Library (AID 1347347). Also: nearly all actives have a fitted effect of over 60% in size. Also: potency is read from the fitted curve at half-maximal effect. In outline: (§1)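 Toxicity is measured over 72 h of compound exposure at 37 degrees C under 5% CO2. Each well holds 1000 cells, pre-incubated for 4 hours before dosing across an 11-point range. CellTiter-Glo luminescence gives viability.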
A short description of assay [3]: U-118MG Cancer Cell Toxicity qHTS against the NCATS CANVASS Library (AID 1347351). Also: potency is read from the fitted curve at half-maximal effect. In outline: as §1
(In general: In qHTS, concentration-response curves come from the screen itself.)

Assay [4] can be described thus: HPAF-II 24hr Apoptosis Induction qHTS against the NCATS CANVASS Library (AID 1347356). In outline: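 Using an 11-point qHTS format, HPAF-II cells in DMEM/10% FBS received compounds for 24 h; doxorubicin titration as control. Caspase-3/7 activity quantified by DEVD-luciferase luminescence.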
The nature of assay [5]: HPAF-II 12hr Apoptosis Induction qHTS against the NCATS CANVASS Library (AID 1347358). A digest of the protocol:
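Twelve-hour compound exposure of HPAF-II cells in DMEM with 10% FBS, then luminescent Caspase-Glo 3/7 detection after 15 min at room temperature; doxorubicin control.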

Assay [6] can be described thus: KB-8-5-11 Cancer Cell Toxicity qHTS against the NCATS CANVASS Library (AID 1347364). Also: nearly all actives have a fitted effect of over 75% in size. Also: potency is read from the fitted curve at half-maximal effect. In outline: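 Luminescent ATP signal (CellTiter-Glo, 10 min at room temperature) measured cell survival of KB-8-5-11 after 72 hr compound treatment. For confirmation, the cells were also grown with 1uM tariquidar.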
Assay [7] is described as follows: KB-3-1 Cancer Cell Toxicity qHTS against the NCATS CANVASS Library (AID 1347366). Also: nearly all actives have a fitted effect of over 75% in size. Also: potency is read from the fitted curve at half-maximal effect. In outline: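 Cytotoxicity toward KB-3-1 cells (500/well, DMEM + 10% FBS) was scored by CellTiter-Glo luminescence following 72 hr exposure at 37C, with bortezomib titrated as control.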
Assay [8] in a line: qHTS for ATAD5 Agonist screened against the NCATS CANVASS Library (AID 1347367).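 Also: luciferase reporter driven by ATAD5 which rises upon DNA damage.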 A digest of the protocol:
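Genotoxicity was scored as increased ATAD5-luciferase luminescence in HEK293T after 16hr of exposure, with cell viability measured by fluorescence beforehand in the same well.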

Assay [9] in a line: J3T Cancer Cell Toxicity qHTS against the NCATS CANVASS Library (AID 1347371). Also: potency is read from the fitted curve at half-maximal effect. In outline: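 ATP-based cytotoxicity in canine J3T cells: 72 hr exposure at 37C, 11-point titration, CellTiterGlo luminescent detection.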
The target of assay [10] is Nuclear receptor subfamily 1 group I member 3 (Homo sapiens) (UniProt Q14994). Nature of the assay: qHTS for Constitutive Androstane Receptor (CAR) Antagonist screened against the NCATS CANVASS Library (AID 1347372). Also: potency is read from the fitted curve at half-maximal effect. A digest of the protocol: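 Antagonist mode: compound added alongside 50 nM CITCO to HepG2-hCAR-CYP2B6 reporter cells, 24hr at 37C. Viability by CellTiter-Fluor fluorescence, then CAR-driven luciferase by ONE-Glo luminescence.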
Nuclear receptor subfamily 1 group I member 3 (Homo sapiens), sequence (Q14994 whole entry, looked up): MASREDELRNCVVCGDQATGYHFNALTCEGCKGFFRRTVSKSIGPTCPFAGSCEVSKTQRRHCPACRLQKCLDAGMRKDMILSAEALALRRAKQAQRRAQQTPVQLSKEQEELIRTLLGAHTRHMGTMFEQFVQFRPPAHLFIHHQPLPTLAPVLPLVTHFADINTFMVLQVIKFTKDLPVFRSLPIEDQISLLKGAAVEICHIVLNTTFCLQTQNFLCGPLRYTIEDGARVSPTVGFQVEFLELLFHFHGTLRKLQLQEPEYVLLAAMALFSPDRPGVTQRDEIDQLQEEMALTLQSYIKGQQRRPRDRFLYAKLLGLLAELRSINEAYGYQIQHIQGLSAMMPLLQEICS

Assay [11] shares this target. As to the kind of experiment: qHTS for Constitutive Androstane Receptor (CAR) Agonist screened against the NCATS CANVASS Library (AID 1347373).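 Also: every well also contained 1.5 µM PK11195 alongside the test compound.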 In outline: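 In an 11-point concentration series, compounds were incubated 24hr with HepG2 cells carrying hCAR and a CYP2B6-2.2kb reporter, with PK11195 at 1.5uM final. A CellTiter-Fluor viability read preceded the ONE-Glo luminescence read.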

A short description of assay [12]: 10-beta competent E. coli microbial cell viability qHTS against the NCATS CANVASS Library (AID 1347376). Also: series mostly up to about 46 µM. A digest of the protocol: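 Overnight 37C exposure of 10-beta E. coli (0.2 OD) to an 11-point concentration series; ATP-based luminescence after 20 min room-temperature reagent incubation; daunomycin as control.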
Assay [13] is described as follows: qHTS for H2AX Agonists against the NCATS CANVASS Library (AID 1347378).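 Also: phospho-H2AX S139 level in CHO-K1 lysates by TR-FRET emission ratio.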 Also: potency is read from the fitted curve at half-maximal effect. In outline: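 Signal is the 665/620 nm emission ratio from europium cryptate and d2 antibody pair, rising with S139-phosphorylated H2AX. CHO-K1 cells saw test agents for 3 hr at 37C; detection ran 24 hr at room temperature.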
Assay [14] in a line: Inflammasome Signaling qHTS Counterscreen: IL-1-beta AlphaLISA counterscreen against the NCATS CANVASS Library (AID 1347381).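 Also: cell-free check with purified IL-1β in medium and no THP-1 cells; series mostly up to about 57 µM.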 A digest of the protocol: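 Here, no cellular stimulation occurs; compounds in an 11-point series meet 4 pg purified IL-1-beta directly. Bead-based AlphaLISA detection follows (1 h acceptor/antibody, then 30 min donor, dark, room temperature), with excitation at 680 nm.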

Assay [15] in a line: Cytotoxicity qHTS for assessment of Hepg2 cells membrane integrity screened against the NCATS CANVASS Library (AID 1347387). A digest of the protocol:
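Membrane damage in HepG2 monolayers was estimated from released LDH, measured with CytoTox-ONE (ex 560/em 590 nm), after 5 hr treatment across 0.59 nM - 46 uM final.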

A short description of assay [16]: qHTS assay for small molecule disruptors of mitochondrial membrane potential screened against the NCATS CANVASS Library (AID 1347389). Also: nearly all actives have a fitted effect of over 60% in size. Also: potency is read from the fitted curve at half-maximal effect. A digest of the protocol:
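Cells (HepG2) seeded the day before received compound or DMSO for 1 hr, then Mito-MPS dye for 30 min at 37C; emission at 590 nm over 535 nm gave the polarization signal.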

Assay [17] can be described thus: Secretion counterscreen for inhibitors of the SERCaMP assay screened against the NCATS CANVASS Library (AID 1347390).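 Also: light from luciferase secreted into medium read as a measure of general secretion.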 Also: potency is read from the fitted curve at half-maximal effect. In outline:
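Natural products are titrated in an 11-point series up to 77 uM onto SH-SY5Y-GLuc STOP cells for 20 h. Secreted reporter activity is measured as coelenterazine-driven luminescence, with Brefeldin A on each plate.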
A general note: Counterscreens check selectivity or assay interference.

Assay [18] can be described thus: qHTS for activators of dead-cell proteases activity screened against the NCATS CANVASS Library (AID 1347392).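 Also: luminescence from protease leaking out of membrane-damaged cells cleaving impermeant substrate; rising signal means more cytotoxicity.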 Also: potency is read from the fitted curve at half-maximal effect. In outline:
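Luminescent dead-cell protease readout (AAF-aminoluciferin, 15 min, room temperature) after 5 h compound treatment of HepG2 cells (2000/well, pre-attached 18 h). Eleven concentrations.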

Assay [19] is described as follows: AP1 Signaling Pathway (AID 357; active = well fitted curve in either direction with a large enough effect, not every such curve was filed as active;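 also: ME-180 reporter cells stimulated with EGF at its EC50 level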). A digest of the protocol:
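AP-1-bla ME-180 cells, Opti-MEM + 0.5% dialyzed FBS, plated overnight 37 °C. Cpd titration + EC50 EGF, 5 h 37 °C. CCF4 2.5 h RT; ex 405, em 460/530 ratio → %activity, AC50.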

Records with an inconclusive call do not appear. Activity calls are given as the source filed them. Unless noted, calls follow the shape of the dose curve; as a rule, active = well fitted curve in the direction sought with a large enough effect; inconclusive = small, poorly fitted or top-dose-only effect, or another doubt; inactive = no such curve, though single readings can be large; an effect the other way counts as inactive or inconclusive.

Consider `CCOC(=O)[C@]12C[C@@H]3CCN(C(=O)N(C(C)=O)[C@@H]1c1ccccc1)[C@@H]32`, for which the result in assay [1] was inactive.
Take `CC(=O)[C@]12[C@H](c3ccccc3)[C@@H]3CCN(C(=O)N[C@H]1c1ccccc1)[C@@]32C`: the compound was called inactive in assay [1].
As for `COC(=O)C1=C2CCO[C@@H]2[C@H]2[C@@H](C)[C@H](OC)c3ccccc3[C@H]12`, the compound was classed as inactive in assay [1].
With `COC(=O)C1=C2CCO[C@H]2[C@@H]2[C@@H](C)[C@H](OC)c3ccccc3[C@@H]12`, in [1], the compound was called inactive.
As to `CC1=CC(=O)C2=C(C)C[C@H](O)[C@@H]3[C@H](OC(=O)[C@@H]3C)[C@@H]12`, the Potency result in assay [2], in assay [3], in [6], in assay [7], in assay [8] and in [9] was “inactive” each time. The Potency result in assay [10], in assay [13], in [16], in [17] and in assay [18] was “inactive” throughout. In addition, the call in assay [4], in assay [5], in [11], in [12], in [14] and in [15] was inactive.
Take `CC(=O)[C@@]12C3[C@@H](CCN3C(=O)N[C@H]1c1ccccc1)[C@H]2c1ccccc1` (some centres undefined): the compound was classed as inactive in assay [1].
With `COC(=O)[C@@H]1[C@@H](c2ccccc2)[C@H]2C(=O)c3c(OC)cc(OC)cc3O[C@@]12c1ccc(OC)cc1`, in assay [1], the compound was called inactive.
On to `COC(=O)[C@@]1(C=C2c3ccc(F)cc3[C@@H](OC)[C@@H]2C)[C@@H]2Oc3ccccc3[C@@H]21`, for which, in assay [1], the compound was called inactive.
Consider `C=C(C)C(=O)CP(=O)(OCC)OCC`, for which the compound was classed as inactive in [1].
`COC(=O)[C@]12C[C@@H]3CCN(C(=O)N[C@@H]1c1ccccc1)[C@@]32C`: the result in assay [1] was inactive.
On to `COC(=O)C1=NN=C(C(=O)OC)[C@@]2(C)c3ccccc3NC12` (some centres undefined), for which the compound was called inactive in [1].
Turning to `CCOC(=O)[C@]12C[C@]3(OC)CCN(C(=O)N[C@@H]1c1ccccc1)[C@@H]32`, the outcome in assay [1] was inactive.
Still for that read-out and setting: then `C=C1[C@@H]2CCN3C(=O)N[C@@H](c4ccccc4)[C@@]1(C(=O)OCC)C23` (some centres undefined), with “inactive”.
Consider `CCOC(=O)[C@]12C[C@]3(C)CCCN(C(=O)N[C@@H]1c1ccccc1)[C@@H]32`, for which the compound was called inactive in [1].
As for `C[C@@H]1CC[C@@H](c2ccoc2)N2C[C@@]3(CC[C@@H]12)CS[C@@]1(CC[C@H]2[C@H](C)CC[C@@H](c4ccoc4)N2[C@@H]1O)C3`, the Potency is 6.66 µM (active) in assay [2]; 8.41 µM (active) in [3]; 8.33 µM (active) in assay [6]; 8.33 µM (active) in [7]; 9.35 µM (active) in assay [9]; 8.31 µM (active) in assay [10]. The Potency in assay [13] is 10.9 µM (active); in assay [16], 13.2 µM (active); in [17], 12.2 µM (active); in assay [18], 11.7 µM (active). The compound was called inactive in assay [11], in assay [12] and in assay [14].
Consider `CC=C1CN(C=O)[C@H]2C[C@@H]1[C@@H](C(=O)OC)[C@@]13CCOC21Nc1ccccc13` (some centres undefined), for which the Potency entry in assay [3], in assay [6], in assay [7], in [8], in [9] and in assay [10] was “inactive” in each case. Moreover, the Potency result in assay [13], in [16], in [17] and in assay [18] was “inactive” in each case. Moreover, the outcome in assay [4], in assay [5], in assay [11], in [12], in [14] and in [15] was inactive.
Take `COC(=O)[C@@]1(C=C[C@@H](C)[C@H](OC)c2ccccc2Br)[C@@H]2Oc3ccccc3[C@@H]21`: the compound was classed as inactive in assay [1].
For the compound `COC(=O)C1(C)C2CC(C)C(c3ccccc32)N1C(=O)C(F)(F)F` (centres undefined), in assay [1], the compound was classed as inactive.
The same measure, in the same setting: the result for `COC(=O)[C@@]1(C=C2c3ccccc3[C@@H](OC)[C@@H]2C)[C@@H]2Oc3ccccc3[C@@H]21` reads “inactive”.
As to `CC[C@@H]1CN2CC[C@@]3(O)C(=Nc4cccc(OC)c43)[C@@H]2C[C@@H]1/C(=C\OC)C(=O)OC`, the Potency result in assay [2], in [3], in assay [6], in assay [7], in [8] and in assay [9] was “inactive” each time. The Potency result in assay [10], in assay [13], in assay [16], in assay [17] and in assay [18] was “inactive” each time. Moreover, the compound was called inactive in assay [4], in assay [5], in assay [11], in assay [12], in [14] and in assay [15].
With `CCOC(=O)[C@@]12[C@@H]3[C@@H](CCN3C(=O)N[C@H]1c1ccccc1)C2(C)C`, the result in assay [1] was inactive.
Turning to `CO[C@@H]1c2ccccc2[C@H]2C(C(=O)O)c3c(n(C)c4ccccc34)[C@H]2[C@H]1C` (some centres undefined), the result in assay [1] was inactive.
On to `c1ccc2c3c([nH]c2c1)CNCC3`, for which the result in [19], in [4], in [5], in [11], in [12] and in [14] was inactive. For the same compound, in assay [15], the outcome was inactive. The Potency entry in assay [2], in [6], in assay [7], in [8], in assay [9] and in assay [10] was “inactive” throughout. The Potency entry in assay [13], in [16], in assay [17] and in assay [18] was “inactive” in each case.
For `CC(=O)[C@]12C[C@@H]3CCCN(C(=O)N[C@@H]1c1ccccc1)[C@@H]32`, the outcome in assay [1] was inactive.
